Laboratory results from PubChem BioAssay AID1159580 (chemical genetic matrix, 2015).
Several values for one entry are separate records, joined by “and”; a condition that tells them apart may be missing. Equal values may be shown once. About 2,000 (36%) of roughly 5,500 compounds were called active. About 18% were inconclusive and are not listed. This is one part of the list. Unmarked numbers belong to inactive results. Cut-off read from the data, not from the text of the source: active = normalized growth mostly below about 0.91 (no sharp cut-off); inconclusive = no clear call, values can overlap the other calls; inactive = mostly above about 0.92.

Assay: chemical genetic growth profiling, strain panel (AID 1159580);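 note: tested at 20 µM; growth read once vehicle control cultures reached saturation at 30 °C; 1 = growth at the plate median or of vehicle wells; lower values mean less growth of the strain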
Conditions: S. cerevisiae deletion strains, growth OD

## ClC1=C(Cl)C2(Cl)C3C(Cl)C=CC3C1(Cl)C2(Cl)Cl (configuration not stated)
Locus YAL013W, strain DEP1, active compounds read low
  normalized growth: 0.999
Locus YAL021C, strain ccr4, active compounds read low
  normalized growth: 0.99
Locus YAL026C, strain drs2, active compounds read low
  normalized growth: 0.999
Locus YAL030W, strain snc1, active compounds read low
  normalized growth: 1.01
Locus YBL061C, strain skt5, active compounds read low
  normalized growth: 1.01
Locus YBR009C, strain hhf1, active compounds read low
  normalized growth: 0.983
Locus YBR021W, strain FUR4, active compounds read low
  normalized growth: 0.987
Locus YBR023C, strain chs3, active compounds read low
  normalized growth: 0.998
Locus YBR171W, strain sec66, active compounds read low
  normalized growth: 0.994
Locus YBR229C, strain ROT2, active compounds read low
  normalized growth: 0.991
Locus YBR231C, strain swc5, active compounds read low
  normalized growth: 0.999
Locus YBR279W, strain paf1, active compounds read low
  normalized growth: 1
Locus YCL011C, strain gbp2, active compounds read low
  normalized growth: 0.996
Locus YCL016C, strain dcc1, active compounds read low
  normalized growth: 0.998
Locus YCL029C, strain bik1, active compounds read low
  normalized growth: 0.965
Locus YCL061C, strain MRC1, active compounds read low
  normalized growth: 0.996
Locus YCL069W, strain vba3, active compounds read low
  normalized growth: 1.01
Locus YCR088W, strain abp1, active compounds read low
  normalized growth: 0.998
Locus YDL005C, strain med2, active compounds read low
  normalized growth: 1.01
Locus YDL035C, strain GPR1, active compounds read low
  normalized growth: 0.962
Locus YDL040C, strain nat1, active compounds read low
  normalized growth: 1.01
Locus YDL074C, strain BRE1, active compounds read low
  normalized growth: 1
Locus YDL101C, strain DUN1, active compounds read low
  normalized growth: 0.989
Locus YDL134C, strain PPH21, active compounds read low
  normalized growth: 0.99
Locus YDL185W, strain tfp1, active compounds read low
  normalized growth: 0.983
Locus YDL192W, strain arf1, active compounds read low
  normalized growth: 0.98
Locus YDR001C, strain nth1, active compounds read low
  normalized growth: 1
Locus YDR069C, strain doa4, active compounds read low
  normalized growth: 0.981
Locus YDR101C, strain arx1, active compounds read low
  normalized growth: 0.992
Locus YDR137W, strain rgp1, active compounds read low
  normalized growth: 0.925
Locus YDR150W, strain NUM1, active compounds read low
  normalized growth: 0.995
Locus YDR159W, strain sac3, active compounds read low
  normalized growth: 0.817 (active)
Locus YDR162C, strain NBP2, active compounds read low
  normalized growth: 0.999
Locus YDR195W, strain ref2
  normalized growth: 0.913
Locus YDR297W, strain sur2, active compounds read low
  normalized growth: 1
Locus YDR318W, strain mcm21, active compounds read low
  normalized growth: 0.978
Locus YDR334W, strain swr1, active compounds read low
  normalized growth: 1.02
Locus YDR335W, strain msn5, active compounds read low
  normalized growth: 1.01
Locus YDR388W, active compounds read low
  normalized growth: 0.974
Locus YDR392W, strain spt3, active compounds read low
  normalized growth: 0.975
Locus YDR502C, strain sam2, active compounds read low
  normalized growth: 0.984
Locus YEL003W, strain gim4, active compounds read low
  normalized growth: 0.995
Locus YEL037C, strain rad23, active compounds read low
  normalized growth: 1.01
Locus YEL061C, strain CIN8 (second series), active compounds read low
  normalized growth: 1.01
Locus YEL061C, strain CIN8, active compounds read low
  normalized growth: 1
Locus YER015W, strain faa2, active compounds read low
  normalized growth: 0.992
Locus YER016W, strain bim1, active compounds read low
  normalized growth: 1
Locus YER110C, active compounds read low
  normalized growth: 0.978
Locus YER111C, strain swi4, active compounds read low
  normalized growth: 1
Locus YER155C, strain BEM2 (second series), active compounds read low
  normalized growth: 0.998
Locus YER155C, strain BEM2, active compounds read low
  normalized growth: 1.01
Locus YER167W, strain BCK2, active compounds read low
  normalized growth: 0.98
Locus YFR010W, strain ubp6, active compounds read low
  normalized growth: 0.995
Locus YGL078C, strain dbp3, active compounds read low
  normalized growth: 0.988
Locus YGL086W, strain mad1, active compounds read low
  normalized growth: 0.99
Locus YGL167C, strain pmr1, active compounds read low
  normalized growth: 0.998
Locus YGL173C, strain kem1, active compounds read low
  normalized growth: 0.993
Locus YGL227W, strain vid30, active compounds read low
  normalized growth: 1
Locus YGL240W, strain doc1, active compounds read low
  normalized growth: 0.986
Locus YGL248W, strain PDE1, active compounds read low
  normalized growth: 0.991
Locus YGL253W, strain hxk2, active compounds read low
  normalized growth: 0.999
Locus YGR078C, strain PAC10, active compounds read low
  normalized growth: 0.993
Locus YGR135W, strain pre9, active compounds read low
  normalized growth: 0.982
Locus YGR229C, strain SMI1, active compounds read low
  normalized growth: 0.985
Locus YGR252W, strain gcn5, active compounds read low
  normalized growth: 0.957
Locus YHR013C, strain ard1, active compounds read low
  normalized growth: 0.904
Locus YHR027C, strain rpn1, active compounds read low
  normalized growth: 0.995
Locus YHR030C, strain SLT2, active compounds read low
  normalized growth: 1 and 1.04
Locus YHR079C, strain IRE1 (second series), active compounds read low
  normalized growth: 0.973
Locus YHR079C, strain IRE1, active compounds read low
  normalized growth: 1
Locus YHR094C, strain hxt1, active compounds read low
  normalized growth: 0.988
Locus YHR129C, strain ARP1, active compounds read low
  normalized growth: 0.997
Locus YHR142W, strain chs7, active compounds read low
  normalized growth: 0.996
Locus YHR200W, strain rpn10, active compounds read low
  normalized growth: 0.987
Locus YIL066C, strain RNR3, active compounds read low
  normalized growth: 0.971
Locus YIL073C, strain SPO22, active compounds read low
  normalized growth: 0.922
Locus YIL125W, strain kgd1, active compounds read low
  normalized growth: 1
Locus YIR030C, strain dcg1, active compounds read low
  normalized growth: 0.989
Locus YJL092W, strain hpr5, active compounds read low
  normalized growth: 0.998
Locus YJL095W, strain BCK1 (second series), active compounds read low
  normalized growth: 1
Locus YJL095W, strain BCK1, active compounds read low
  normalized growth: 1.03 and 1.04
Locus YJL115W, strain asf1, active compounds read low
  normalized growth: 0.995
Locus YJL129C, strain trk1, active compounds read low
  normalized growth: 0.854 (active)
Locus YJL134W, strain LCB3, active compounds read low
  normalized growth: 0.984
Locus YJL154C, strain vps35, active compounds read low
  normalized growth: 1
Locus YJL164C, strain tpk1, active compounds read low
  normalized growth: 0.953
Locus YJL166W, strain qcr8, active compounds read low
  normalized growth: 0.943
Locus YJL168C, strain set2, active compounds read low
  normalized growth: 0.977
Locus YJL187C, strain SWE1 (second series), active compounds read low
  normalized growth: 0.989
Locus YJL187C, strain SWE1, active compounds read low
  normalized growth: 1.01
Locus YJR043C, strain POL32, active compounds read low
  normalized growth: 0.997
Locus YJR066W, strain TOR1, active compounds read low
  normalized growth: 0.961
